The list is not random: actives were taken first. Their share in the collection is about 21%.
RORg inh: inhibitors of mouse ROR gamma transcriptional activity | Potency, µM (highest dose often 53.6 µM), usual class: inhibitors | 5.4% of 310,000 active | Drosophila S2 Gal4-RORgamma UAS-luciferase reporter, 20 h | AID 2551; further: nearly all actives have a fitted effect of over 60% in size
Target sequence (P51450 whole entry, looked up, the tested form may be a part): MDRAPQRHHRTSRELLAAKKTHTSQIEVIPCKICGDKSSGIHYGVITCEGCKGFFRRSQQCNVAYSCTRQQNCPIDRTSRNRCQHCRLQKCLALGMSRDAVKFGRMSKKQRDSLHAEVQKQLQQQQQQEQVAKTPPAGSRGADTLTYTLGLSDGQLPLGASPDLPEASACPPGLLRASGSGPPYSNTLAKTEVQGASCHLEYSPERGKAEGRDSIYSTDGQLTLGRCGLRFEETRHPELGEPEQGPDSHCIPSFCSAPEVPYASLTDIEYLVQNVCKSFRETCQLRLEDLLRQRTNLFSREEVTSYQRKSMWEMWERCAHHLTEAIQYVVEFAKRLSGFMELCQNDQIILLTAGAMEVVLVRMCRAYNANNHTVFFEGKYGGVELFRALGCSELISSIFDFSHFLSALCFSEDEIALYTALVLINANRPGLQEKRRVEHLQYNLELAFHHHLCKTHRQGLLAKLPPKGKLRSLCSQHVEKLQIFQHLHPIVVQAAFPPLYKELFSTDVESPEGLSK
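Read-out: Photinus luciferase luminescence; inhibitors lower reporter signal. Insect Schneider cells with Gal4-ROR gamma fusion under metallothionein promoter, UAS reporter; 700 uM final copper sulfate induction, 20 hr, ambient temperature.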
Gal4-VP16 FLuc: Gal4-VP16 reporter inhibition counter-screen | Drosophila S2 Gal4-VP16 UAS-luciferase, luminescence, 20 h | Potency, µM (doses to about 53.6 µM), most hits filed as inhibitors | 3.5% of 310,000 active | AID 2546;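 further: Gal4-VP16 expression switched on by copper sulfate through the metallothionein promoter; nearly all actives have a fitted effect of over 50% in size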
TDP1 cell noCPT: qHTS for Inhibitors of human tyrosyl-DNA phosphodiesterase 1 (TDP1): qHTS in cells in absence of CPT; DT40 Tdp1-/- hTDP1 cells, no CPT, ATP luminescence, 48 h; Potency, µM (doses to about 46.2 µM), most hits filed as inhibitors; 15% of 420,000 active; further: nearly all actives have a fitted effect of over 55% in size
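Growth of hTDP1-complemented DT40 Tdp1-knockout cells is measured by ATP luminescence after at least 48 hr compound exposure at 37 °C, with DMSO substituting for the 20 nM CPT used in the parallel screen.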
ELG1 repair inh: blocks ELG1-dependent DNA repair in HEK293T cells; HEK293T ELG1-luciferase reporter, luminescence, 16 h; DNA damage induced by 5-fluorouridine; Potency, µM (series often up to 46.1 µM), most hits filed as inhibitors; 2.3% of 330,000 active; AID 504467; further: nearly all actives have a fitted effect of over 55% in size
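Step one: seed 2,000 cells per well. Step two: pin-transfer compound or DMSO alongside 5-fluorouridine. Step three: incubate 16 hr, 37 °C, 5% CO2. Step four: add ONE-Glo, wait 30 min, read luminescence.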
TDP1 cell CPT: growth inhibition of DT40 Tdp1-/-;hTDP1 cells with camptothecin (screen for TDP1 inhibitors); chicken DT40 Tdp1-/-;hTDP1 cells + 20 nM CPT, ATP luminescence, 48 h; Potency, µM (doses to about 46.2 µM), actives largely listed as inhibitors; 12% of 420,000 active; further: nearly all actives have a fitted effect of over 55% in size
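Cell growth measured by CellTiter-Glo luminescence after a minimum 48 h, 37 C compound exposure with 20 nM CPT in Tdp1-knockout DT40 cells stably expressing hTDP1, seeded 400/well; qHTS titration format.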
IL-1B inflam inh: blocks inflammasome-driven IL-1 beta release | THP-1 LPS/ATP IL-1B secretion, AlphaLISA, 16 h; stronger effect = lower value | activity change, % at 57.5 µM | 4.7% of 360,000 active; in the data active means activity change below about -50%; inconclusive means mostly about -30% to -49%
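Secreted IL-1B measured by AlphaLISA bead assay after 16 h compound exposure of THP-1 cells; compounds (final up to 57.5 uM) added 1 h before LPS (250 ng/mL) and ATP (1.25 mM) stimulation; lower signal means less secretion.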
Numbers stand for hits; – = inactive; ? = inconclusive; · = no result given; [ ] = dose if it differs, or a comment. Unless noted, the call rests on the fitted dose curve; in most records, active means well fitted curve in the direction sought with a large enough effect; inconclusive means small, poorly fitted or top-dose-only effect, or another doubt; inactive means no such curve, though single readings can be large; an effect the other way counts as inactive or inconclusive.

SMILES	RORg inh	Gal4-VP16 FLuc	TDP1 cell noCPT	ELG1 repair inh	TDP1 cell CPT	IL-1B inflam inh
CCc1ccc(N(CC)C(=O)c2cc3c(=O)oc4ccc(C)cc4c3s2)cc1	·	·	?	·	–	·
O=C(NCc1ccccc1)C1Cc2c(-c3ccc(Cl)cc3)ccnc2O1 (stereo not given)	·	·	0.82µM	·	0.65µM	–
O=C(Nc1nnc(-c2ccco2)s1)C1CCCCC1	?	–	–	?	–	–
O=C(NCCc1ccccc1)[C@@H]1CC=C[C@@H]2CCN(C3CC3)C(=O)[C@@H]21	·	·	–	·	–	·
CCOC(=O)c1cccc(NS(=O)(=O)c2cc3[nH]c(=O)c(=O)[nH]c3cc2C)c1	·	·	–	·	–	·
Cc1ccc(Nc2nc(-c3sc(N)nc3C)cs2)cc1	–	–	?	–	–	–
COc1ccc(Oc2ccc(N/C=C3\CCCC3=O)cc2)cc1	–	–	26µM	–	?	–
O=C(NCc1ccc(F)cc1)C1CCCN1S(=O)(=O)c1ccccc1C(F)(F)F (stereo not given)	·	·	?	–	13µM	–
N#CN=C1SCCS1	–[10 µM]	–	15µM	–	9.2µM	–
COc1ccccc1C1CC(c2c(-c3ccccc3)c3cc(Cl)ccc3[nH]c2=O)=NN1S(C)(=O)=O (stereo not given)	–	–	29µM	?	26µM	–
COc1ccc(-n2c(-c3ccc(Br)cc3)c[n+]3c2CCc2ccccc2-3)cc1	–	6.3µM	0.92µM	?	1.6µM	-59
COc1ccccc1CCNC(=O)c1ccc2c(c1)c(C)c(C)n2Cc1ccc(Cl)cc1	·	·	20.6µM	·	23.1µM	·
COc1ccc(/C=N/NC(=O)c2nn(-c3ccccc3)c(=O)c3c(N)scc23)cc1	?	–	8.2µM	?	10.3µM	–
O=c1[nH]cnc(O)c1N=Nc1ccccc1	–	–	?	–	?	–
Cc1ccc(NC(=O)CN(C)CC(=O)Nc2c(C)cccc2C)c(Br)c1	?	–	–	7.3µM	–	–
O=S1(=O)CC(N2CCCCC2)CN1Cc1cn(Cc2cccc(C(F)(F)F)c2)nn1 (stereo not given)	·	·	–	·	–	–
Cc1ccc(-c2nc(N3CCN(c4ccccc4Cl)CC3)c3ccccc3n2)cc1	·	·	–	·	–	·
O=C(CN1C(=O)COc2ccc(S(=O)(=O)N3CCCC3)cc21)N1CCN(c2ccccc2)CC1	·	·	?	·	–	·
CCN(C(=O)CN1C(=O)/C(=C/c2ccccc2)SC1=S)C1CCS(=O)(=O)C1 (stereo not given)	–	–	?	–	23µM	–
Cc1ccc(CCNC(=O)c2ccc(CS(=O)(=O)c3ccc(Br)cc3)o2)cc1	·	·	–	·	–	·
O=C(NCC(c1cccnc1)N1CCN(c2ccccc2F)CC1)OCc1ccccc1 (stereo not given)	–	–	18µM	23µM	?	–
O=C(NCc1cccc(F)c1)Nc1nnc([C@@H]2C[C@H](O)[C@@H](CO)O2)s1	·	·	–	·	–	–
CN(C)CCCN(C(=O)c1ccc(S(=O)(=O)N2CCCCCC2)cc1)c1nc2cc3c(cc2s1)OCO3	·	·	?	·	?	–
CCCCN(CCCC)/C(N)=N/c1nc(C)cc(C)n1	–	–	?	–	23µM	–
CCOc1ccc(Nc2nc(N)nc(CSC(=S)N3CCN(c4ccccc4)CC3)n2)cc1	–	–	18µM	10µM	15µM	–
SMILES	RORg inh	Gal4-VP16 FLuc	TDP1 cell noCPT	ELG1 repair inh	TDP1 cell CPT	IL-1B inflam inh
Cc1noc(C)c1S(=O)(=O)N(C)C[C@H]1Oc2c(NC(=O)NC(C)C)cccc2C(=O)N([C@H](C)CO)C[C@@H]1C	·	·	–	–	–	–
c1ccc(CSc2ncccn2)cc1	–	–	–	–	–	–
Cc1ccc(C)c(N2CCN(C(=O)C(CC(C)C)NS(=O)(=O)c3ccc4nc(C)sc4c3)CC2)c1 (stereo not given)	·	·	16µM	·	?	·
NC(=O)c1cccc(-c2ccnc3c2CC(C(=O)Nc2ccc(Cl)cc2)O3)c1 (stereo not given)	·	·	13µM	·	23µM	–
CCCOc1ccc(C(=O)Nc2ccc(NC(=O)c3ccccc3)c(C)c2)cc1	·	·	16µM	·	?	·
O=C(N[C@@H](Cc1ccccc1)C(=O)CCl)OCc1ccccc1	·	·	2.3µM	?	2.3µM	-111
CCCCCCC[n+]1ccc(/C=C/c2c(C)[nH]c3ccccc23)cc1	·	·	0.316µM	·	0.316µM	·
c1ccc(COc2ccccc2CNC23CC4CC(CC(C4)C2)C3)cc1	?	?	15µM	?	18µM	-95
Clc1ccc(CNc2ncnc3onc(-c4ccc(Cl)cc4)c23)cc1	·	·	18µM	·	?	·
CC1CCCN(C(=O)CSc2nnc(-c3c[nH]c4ccccc34)o2)C1 (stereo not given)	–	–	?	–	?	–
CC(=O)[C@H]1CC[C@@H](c2ccccc2)N(S(=O)(=O)c2ccc(C)cc2)C1	·	·	?	·	?	–
Cc1cccc2sc(N(Cc3cccnc3)C(=O)c3ccco3)nc12	·	·	–	·	–	·
Cc1cccc(CCNC(=O)Cn2ncc3c(=O)oc4ccccc4c32)c1	·	·	–	·	?	·
Cc1ccccc1NC(=O)c1ccc(F)c(S(=O)(=O)NC2CCCC2)c1	·	·	–	·	–	·
CC(=O)N1CC(C)Sc2ccc(S(=O)(=O)NCCc3cccc(C)c3)cc21 (stereo not given)	–	?	15µM	–	?	–
O=C(NCCc1c[nH]c2ccccc12)OC1CC2CC1[C@H]1CCCCN1C2=O (stereo not given in full)	·	·	?	·	–	–
COc1ccc(C(=O)Nc2ccncc2)cc1[N+](=O)[O-]	–	–	–	–	–	-79
CC1(C(=O)NCC2CC2)CCN1C(=O)C1(c2ccc(Cl)cc2)CC1 (stereo not given)	·	·	–	·	?	–
